Results filed as inconclusive are left out. Entries that show only a call come without a potency. The source made the active and inactive calls. Calls come from the whole dose curve.
Each compound was assayed against Thyrotropin receptor (Homo sapiens) (UniProt P16473) (assay: qHTS assay to identify small molecule antagonists of the thyroid stimulating hormone receptor (TSHR) signaling pathway (AID 1259385; note: nearly all actives have a fitted effect of over 20% in size)). Conditions: TSHR-HEK293 cAMP HTRF, TSH-stimulated antagonist mode; series mostly up to 92.4 µM.
Description: U.S. Tox21 Program National Center for Advancing Translational Sciences [NCATS] NIH Chemical Genomics Center [NCGC] U.S. Environmental Protection Agency [EPA] National Institutes of Environmental Health Sciences [NIEHS] National Toxicology Program [NTP] U.S. Food and Drug Administration [FDA] Tox21 Assay Overview: TSHR is the receptor for thyrotropin (thyroid stimulating hormone or TSH), a member of the glycoprotein hormone family. TSH is released by the anterior pituitary gland and is the main regulator of thyroid gland growth and development. Upon binding circulating thyrotropin, a G-protein signal cascade activates adenylyl cyclase and […] cAMP concentration is increased. cAMP is a key second messenger involved extensively in cellular signal transduction pathways associated with the majority of G-protein coupled receptors (GPCRs). The activation of these GPCRs by neurotransmitters, lipids, nucleotides, peptides and hormones results in the activation or the inhibition of plasma membrane-bound adenylate cyclase through heterotrimeric G-proteins. A cell-based TSHR assay can be used to screen chemical compounds that modulate TSHR either in agonist or antagonist mode.
Tox21 Assay Protocol Summary: TSHR-Hek293 cells were dispensed at 800 cells/4uL/well in 1536-well white plates using a Multidrop dispenser. After the assay plates were incubated at a 37C/5% CO2 incubator for 18 hrs, 23 nL of compounds dissolved in DMSO, positive controls or DMSO only was transferred to the assay plate by a pin tool, followed by 1 ul medium containing Ro20-1724. For the antagonist mode screening, 1 uL of TSH was added on the top of the cell/compound mixtures to achieve a final agonist concentration of 1.5 ng/mL. After 30 min of incubation at room temperature, 2.5 ul/well of cAMP-d2 and 2.5 ul/well of anti-cAMP-cryptate were added respectively into the assay plates using a Flying Reagent Dispenser. The plates were incubated at room temperature for 1 hr. The fluorescence intensity in the plates was measured using an Envision plate reader. Each test compound was measured at 15 concentrations and in triplicates.

Sequence of Thyrotropin receptor (Homo sapiens) (P16473 whole entry, looked up): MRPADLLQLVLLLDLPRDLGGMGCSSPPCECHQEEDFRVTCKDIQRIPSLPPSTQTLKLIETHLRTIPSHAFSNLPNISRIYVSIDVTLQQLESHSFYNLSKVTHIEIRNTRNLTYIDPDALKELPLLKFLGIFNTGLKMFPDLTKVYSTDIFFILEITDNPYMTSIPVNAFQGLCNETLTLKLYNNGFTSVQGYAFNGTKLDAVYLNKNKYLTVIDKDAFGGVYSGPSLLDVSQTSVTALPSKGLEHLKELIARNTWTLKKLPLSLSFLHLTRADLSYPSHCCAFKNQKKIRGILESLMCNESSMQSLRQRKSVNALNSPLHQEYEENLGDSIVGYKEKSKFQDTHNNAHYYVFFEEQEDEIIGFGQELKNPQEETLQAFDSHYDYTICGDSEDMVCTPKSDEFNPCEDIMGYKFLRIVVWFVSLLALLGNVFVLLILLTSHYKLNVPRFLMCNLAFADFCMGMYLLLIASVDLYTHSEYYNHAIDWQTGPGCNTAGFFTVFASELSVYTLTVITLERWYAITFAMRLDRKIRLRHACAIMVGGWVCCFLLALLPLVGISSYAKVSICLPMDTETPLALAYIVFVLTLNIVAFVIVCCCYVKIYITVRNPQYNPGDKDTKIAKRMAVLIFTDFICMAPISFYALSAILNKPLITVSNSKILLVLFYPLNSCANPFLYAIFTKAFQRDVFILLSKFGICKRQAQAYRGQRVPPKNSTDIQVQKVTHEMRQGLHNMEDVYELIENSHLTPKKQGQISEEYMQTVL

SMILES | Potency
COc1c2ccoc2cc2oc(=O)ccc12 | inactive
CC(=O)OC(C)(C)C1CC=C(C)CC1 (stereo not given) | inactive
CC1(C)[C@@H](O[C@H]2O[C@H](C(=O)O)[C@@H](O)[C@H](O)[C@H]2O[C@@H]2O[C@H](C(=O)O)[C@@H](O)[C@H](O)[C@H]2O)CC[C@]2(C)[C@H]3C(=O)C=C4[C@@H]5C[C@@](C)(C(=O)O)CC[C@]5(C)CC[C@@]4(C)[C@]3(C)CC[C@@H]12 | inactive
NCCNCCNCCN | inactive
CCc1cccc(O)c1 | inactive
O=C1OC(=O)c2c(Cl)c(Cl)c(Cl)c(Cl)c21 | inactive
COc1cc(NC(=O)CC(C)=O)c(OC)cc1Cl | inactive
CC(C)=CCC/C(C)=C/C=O | inactive
CCCN(CCC)C(=O)SCC | inactive
O=C(O)Cc1c[nH]c2ccccc12 | inactive
OC[C@H]1O[C@@H](Oc2ccc(O)cc2)[C@H](O)[C@@H](O)[C@@H]1O | inactive
CCCCCCCCCCCCCC(=O)O | inactive
Cc1cccc(C)c1[N+](=O)[O-] | inactive
CCOC(=O)CC(=O)OCC | inactive
CC(=O)OC/C=C(\C)CCC=C(C)C | inactive
Clc1cccc(Cl)c1NC1=NCCN1 | inactive
Nc1cccc(N)n1 | inactive
Cc1ccc([N+](=O)[O-])cc1N | inactive
N#CCC(=O)O | inactive
Cc1cc(C)c(O)c(C)c1 | inactive

SMILES | Potency
OB(O)O | inactive
CC/C=C(\C(=O)N[C@@H]1C(=O)N2C(C(=O)OCOC(=O)C(C)(C)C)=C(COC(N)=O)CS[C@H]12)c1csc(N)n1 | inactive
O=C(O)C1=NN(c2ccc(S(=O)(=O)O)cc2)C(=O)C1 | inactive
C=C(C)CC(C)(C)C | inactive
O=C1O[C@H]([C@H](O)CO)C(O)=C1O | inactive
CCCCC(=O)O | inactive
CC(=O)OC[C@H]1O[C@@](COC(C)=O)(O[C@H]2O[C@H](COC(C)=O)[C@@H](OC(C)=O)[C@H](OC(C)=O)[C@H]2OC(C)=O)[C@@H](OC(C)=O)[C@@H]1OC(C)=O | inactive
Cc1ncc(CO)c(CO)c1O | inactive
CCc1cccc(CC)c1N | inactive
N[C@@H](Cc1cc(I)c(Oc2ccc(O)c(I)c2)c(I)c1)C(=O)O | inactive
O=Cc1ccc(CO)o1 | inactive
CCOC(=O)c1ccc(O)cc1 | inactive
Cc1ccccc1C=O | inactive
C=C(CC(=O)O)C(=O)O | inactive
OCC(CO)(CO)CO | inactive
CC(C=O)Cc1ccc(C(C)(C)C)cc1 (stereo not given) | inactive
CC(=O)Nc1ccc(CC(=O)O)cc1 | inactive
CCCCCCCCC(=O)O | inactive
NC1CCCCC1N (stereo not given) | inactive
CC(=O)OCc1ccc2c(c1)OCO2 | inactive
